According to the supplement of paper PMC6555819:

Tests used:
Test in all cases: PBM binding z-score (relative to random genomic background probes); higher = stronger binding; sequences stand for … in GC…GCGATTGACAGCGTAGAATGAAGG
[1] = tested on: FXR:RXRa (NR concentration 270 nM, RXRa partner concentration 90 nM)
How it was run: (§1)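 Each nuclear receptor dimer, without ligand, was incubated for 1 h on custom Agilent 4×180K protein-binding microarrays. Binding was detected with antibodies against each partner (one per run), and scanned fluorescence was regression-normalized. The binding z-scores are referenced to random human genomic background probes.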

[2] = tested on: LXRa:RXRa (NR concentration 270 nM, RXRa partner concentration 90 nM)
How it was run: as §1

[3] = tested on: LXRa homodimer (NR concentration 270 nM)
How it was run: as §1

[4] = tested on: LXRb:RXRa (NR concentration 270 nM, RXRa partner concentration 90 nM)
How it was run: as §1

[5] = tested on: LXRb homodimer (NR concentration 270 nM)
How it was run: as §1

[6] = tested on: PPARa:RXRa (NR concentration 270 nM, RXRa partner concentration 90 nM)
How it was run: as §1

[7] = tested on: PPARg:RXRa (NR concentration 180 nM, RXRa partner concentration 90 nM)
How it was run: as §1

[8] = tested on: PPARg:RXRa 270nM:90nM, anti-RXR (NR concentration 270 nM, RXRa partner concentration 90 nM)
How it was run: as §1

[9] = tested on: PPARg:RXRa 30nM:10nM, anti-RXR (NR concentration 30 nM, RXRa partner concentration 10 nM)
How it was run: as §1

[10] = tested on: PPARg:RXRa 90nM:30nM, anti-RXR (NR concentration 90 nM, RXRa partner concentration 30 nM)
How it was run: as §1

[11] = tested on: PPARg:RXRa DBDmut IVT, anti-RXR (DBD mutation: RXRa K156A/R161A, NR concentration 270 nM, RXRa partner concentration 90 nM)
How it was run: as §1

[12] = tested on: PPARg:RXRa IVT, anti-PPARg (NR concentration 270 nM, RXRa partner concentration 90 nM)
How it was run: as §1

[13] = tested on: PPARg DBDmut:RXRa IVT, anti-PPARg (DBD mutation: PPARg1 K132A/R137A, NR concentration 270 nM, RXRa partner concentration 90 nM)
How it was run: as §1

[14] = tested on: PPARg DBDmut IVT, anti-PPARg (DBD mutation: PPARg1 K132A/R137A, NR concentration 270 nM)
How it was run: as §1

[15] = tested on: PPARg homodimer (NR concentration 180 nM)
How it was run: as §1

[16] = tested on: PXR:RXRa (NR concentration 270 nM, RXRa partner concentration 90 nM)
How it was run: as §1

[17] = tested on: PXR homodimer (NR concentration 270 nM)
How it was run: as §1

[18] = tested on: RARa:RXR (NR concentration 270 nM, RXRa partner concentration 90 nM)
How it was run: as §1

[19] = tested on: RARa homodimer (NR concentration 270 nM)
How it was run: as §1

[20] = tested on: RARb:RXRa (NR concentration 270 nM, RXRa partner concentration 90 nM)
How it was run: as §1

Sequence	PBM binding z-score [1]	PBM binding z-score [2]	PBM binding z-score [3]	PBM binding z-score [4]	PBM binding z-score [5]	PBM binding z-score [6]	PBM binding z-score [7]	PBM binding z-score [8]	PBM binding z-score [9]	PBM binding z-score [10]	PBM binding z-score [11]	PBM binding z-score [12]	PBM binding z-score [13]	PBM binding z-score [14]	PBM binding z-score [15]	PBM binding z-score [16]	PBM binding z-score [17]	PBM binding z-score [18]	PBM binding z-score [19]	PBM binding z-score [20]
CCGACTGGGGCAGCAAGGTTACCATACCATCCGG	-0.0165	-0.101	-0.322	-0.094	-0.744	0.883	0.917	0.659	-0.509	0.147	1.54	2.54	-0.529	-1.62	0.27	0.264	-0.339	0.662	-0.434	1.39
ATATGTAGGTTAGCTGTGGTCATTCAGACTAGGC	0.89	1.93	0.212	0.643	0.0822	2.29	3.3	2.79	0.838	1.89	6.97	6.07	2.72	2.03	1.37	1.3	0.0563	1.3	0.467	1.2
GCGACTGGGGCATCTGCAGGTTACCATAACTTAA	-0.256	0.365	-0.281	1.41	-0.198	1.53	0.863	1.01	-0.39	0.715	3.92	2.96	-0.0823	-0.117	0.207	0.314	-0.507	0.637	-1.22	0.859
CCTACGGGGCCAAAAAGGTCATTGATGCCGATAA	3.94	4.35	2.76	4.36	0.0213	4.67	1.63	2.97	0.7	1.77	0.493	1.52	-1.13	-0.859	2.87	5.34	9.18	5.07	0.847	4.26
AGTCAAAGTTCATCTAGGTAACGTATGATATGCT	6.72	5.89	5.49	3.77	1.5	4.97	6.95	6.52	3.52	5.74	0.872	3.88	1.48	1.76	2.9	5.12	7.63	3.93	1.68	4.95
TCTCGGAGGACACGAAAGGTCAGAGCGCGACATC	3.05	4.07	2.95	3.16	-0.239	3.64	1.36	2.96	2.26	2.66	1.45	1.17	-0.212	-0.0951	3.06	4.27	0.685	4.73	1.1	4.27
CAAACTAGATCACCGGAAGGTCAAAGTCCGCATG	3.07	3.21	3.33	3.19	1.2	3.85	2.04	2.62	0.824	1.84	3.34	3.13	0.538	0.366	2.31	3.54	1.53	3.99	1.63	3.21
TCTTGTAGATCAATAGAGGGTAAGAAAGTGCGCT	0.692	0.902	-0.251	0.517	0.175	0.606	-0.216	1.19	2.61	2.29	1.96	0.858	0.311	0.811	0.572	0.854	-0.0819	0.841	0.388	0.184
GATACAGGGTAAGCTAGAGGCCAGAGTATGGAAA	-0.252	-0.448	-0.407	-0.76	-1.15	-0.293	0.319	-0.0379	-0.0812	-0.0554	0.227	0.424	-0.118	-0.173	-0.435	-0.38	-0.17	-0.0414	-0.543	0.634
GCTTATAGGTAATACAAGGTGAAAGTCCGATTGT	0.773	2.61	0.251	0.934	-0.275	1.5	0.93	1.22	0.379	0.916	3.24	2.78	1	1.03	0.685	0.829	0.193	1.93	1.06	0.613
ATACCAAGGTGTTCGTGAGGTCGTTGATACTAAC	1.76	2.11	1.19	1.3	0.178	1.24	0.117	0.343	-0.0462	0.253	-0.0075	0.497	0.822	0.323	0.594	2.41	1.6	2.11	0.456	0.861
TCGTATAGGTAAAAGGTGAAAGTCGGTGTGGTAA	1.99	2.05	0.453	2.23	0.0721	4.51	6.49	7.01	6.31	7.11	3.45	3.77	0.0937	0.179	2.3	1.96	1.02	3.01	1.25	2.08
TCAATTAGTTGATTAGGGCAACCGAAACAGCGGA	0.579	0.188	-0.056	0.445	-0.277	0.882	0.217	1.6	3.41	2.45	2.01	1.32	0.608	0.646	-0.173	0.326	0.219	0.567	0.493	0.665
TCTTGTAGATCAGGAGGTTAAGAAAGCTGGCCAA	0.046	0.738	0.262	0.752	-0.475	1.46	-0.25	1.8	2.55	2.11	1.51	0.654	0.143	-0.244	0.0785	0.352	-0.154	0.854	-0.318	0.586
GCTAGTTGGTCAGTAAAAGGTTACACACCGGTCG	0.754	1.32	0.582	1.27	-0.0752	1.85	0.972	2.31	0.546	1.46	0.66	1.05	-0.658	-0.197	1.27	1.42	0.164	1.98	0.524	2
GTATCAAGGTGAATAGGTCGTTGATGAGTAGGCG	0.903	1.1	0.272	0.689	0.229	2.65	2.43	2.76	1.16	2.08	3.31	4.02	1.21	0.758	1.45	0.996	0.271	2.01	0.786	2.14
CCTACTGGGCCATTCAGACGTCATTGATCATATG	-0.301	-0.532	-0.873	-0.449	-0.437	0.168	0.616	0.206	0.0211	0.147	4.26	3.42	0.223	0.732	-0.0853	-0.71	-0.506	-0.696	-0.0635	-0.11
GGAACGAAGGCATTCGAGTTGATAGCATGGCGAT	-0.551	-0.66	-0.692	-1.09	-1.23	-1.8	0.416	-0.825	-0.794	-0.901	-0.318	-0.69	-0.596	-0.862	-1.41	-0.315	-0.602	-0.623	-0.628	-0.659
CGTCATAGTTCAAGGTAACGTAACAGAAAGCAGC	1.89	2.17	0.514	1.5	0.174	2.48	1.29	1.78	0.603	1.3	0.329	0.799	0.676	1.29	1.19	1.39	0.511	1.43	0.512	3.34
TCTAGCAGGTCAGAGGGTCACTCAAGAGGTACGG	4.13	3.26	0.192	2.87	-0.436	4.54	4.39	5.27	3.71	5.21	2.58	3.84	0.285	-0.567	3.57	3.55	-0.129	5.12	0.365	4.07
AATACAGGGTCACTAGGCCAGATTAGGTACGAAT	6.03	5.16	1.09	4.11	1.11	5.92	7.81	6.39	3.62	5.04	3.7	5.68	1.98	3.15	2.45	3.32	0.427	4.17	0.909	4.09
AATACAGGGTCATCGTATGCCAGAGTACGCACAG	7.33	5.98	1.87	4.34	1.25	5.64	6.62	5.86	2.88	4.57	2.86	4.36	4.37	2.02	2.61	4.31	0.464	5.23	0.493	4.21
CATACAGGGTCAGCTAGGCCCGAGTAGGGACGGC	4.65	3	-0.329	1.95	0.134	4.15	2.95	2.99	0.725	1.72	0.974	2.05	0.221	0.342	1.66	2.1	-0.596	3.11	0.256	4.08
CGTCCAAGGTCAAAGTTCAGTGAAGAGATGACGG	7.9	6.35	3.82	5.48	2.19	6.47	9.06	8.05	6.19	8.24	3.41	5.08	0.409	1.29	3.79	6.59	3.31	8.01	1.47	5.44
CGAACTAGGTCAGAACAGGTCAGTGAAGGATGAT	2.92	2.65	0.47	1.69	-0.091	3.73	5.27	4.8	1.67	4.11	7.05	7.16	1.14	1.73	1.66	3.32	0.18	2.3	0.424	3.57
TTACCAAGGTGAAGGTCGTTGTTCCCTCTGTAGA	1.41	1.32	0.195	1.41	-0.491	2.58	2.54	4.08	2.07	3.78	2.23	3.49	-0.665	-0.042	0.635	1.47	0.134	1.76	-0.318	2.4
ACAGACAGGTGATGAAGTTAACTCAGGCTATCAT	-0.177	-0.305	-0.307	-0.225	-0.182	-0.03	0.514	-0.0899	-0.051	-0.038	-0.14	0.266	0.864	0.239	0.153	0.166	0.125	0.133	0.502	-0.00565
TATACAGGGTCAAAGGCCGGAGTACGAATGTCGA	6.93	6.1	2.37	4.53	2.31	6.26	7.67	6.73	4.47	6.51	2.46	4.9	2.77	1.88	2.2	3.97	0.381	5.47	1.43	4.27
TCATATAGGTAAAGGTGAAAGTCGAACGATATGA	0.768	1.27	-0.00869	1.05	-0.112	3.41	4.01	4.55	4.42	4.75	3.76	4.23	1.81	1.2	1.04	1.13	-0.047	1.71	0.402	2.1
